Measured values from the supplement of paper PMC11417369.
The full ranking holds about 25,000 sequences; the median of “ln(normalized median fluorescence intensity)” is about 6.7, and the highest 2% start at about 10. The full list was thinned out, with the highest values kept by preference.

What follows are sequences tested on PfHDP1 homeodomain (GST-tagged) (assay: gcPBM binding intensity (ln(normalized median fluorescence intensity)); higher = stronger DNA binding).
Summary of the method: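 After 1 h on an Agilent 4 × 180k array of primer-extended double-stranded 36-bp intergenic genomic probes and negative controls, bound GST-tagged P. falciparum DNA-binding domains were detected with Alexa488 anti-GST antibody and scanned at 488 nm. The domains had been expressed in E. coli, and binding took place in 1× PBS with 1% milk, 0.2 mg/ml BSA, 0.5% salmon testes DNA and 0.03% Triton X-100. Binding intensity is the highest Masliner-normalised natural-log median intensity across replicate spots of either probe orientation.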
In the case of “ATTATTTATTATTTCTGTACGTATAAAAATAACATT [XGTACX_site1671]”, the “gcPBM binding intensity (ln)” value is reported as 6.67.
For ATATATATCTTTTGTGTGCACATATATATAATATAT, the “gcPBM binding intensity (ln)” value was 10.9.
“CTCTATAAATGCTGCACACACATTTAATTATTTAAG [CACACA_site2582]” was tested, and the “gcPBM binding intensity (ln)” value was 8.11.
For “AAGGGTTGCCTGTGTAGTACATATATATATATATAT [XGTACX_site8555]”, the “gcPBM binding intensity (ln)” value was 9.24.
For “ATATATAATTTTTGTTGTACATTATAAAAATAATTA [XGTACX_site2738]”, the “gcPBM binding intensity (ln)” value was 6.3.
For “AAAAAAATAAGGTGCACACAAAAAAAAAAAAAAAAA [CACACA_site812]”, the “gcPBM binding intensity (ln)” value was 9.95.
“TATAAAAAATAAAAAGTTTAATGAATATTTCTTTTA [TGCATGCA_negctrl_site379]” was tested, and the “gcPBM binding intensity (ln)” value was 5.53.
With “TAATATGAATATATATGTACATACAATTTGTTATAT [XGTACX_site5815]” the “gcPBM binding intensity (ln)” value was 6.55.
“GTATGGCGTATCATATGTACTAAAAAAAAATAAAAA [XGTACX_site5101]” was tested, and the “gcPBM binding intensity (ln)” value was 6.49.
With “AAATTATTAAGTGATATAATATTCTATAGATGGGGA [CACACA_negctrl_site168]” the “gcPBM binding intensity (ln)” value was 6.76.
In the case of “AACAAATGTTAAATGTTTAAGGAGAAAATAAAGACA [CACACA_negctrl_site1163]”, the “gcPBM binding intensity (ln)” value is reported as 6.75.
In the case of “ATTTTATTTTTTAATAGTACTCATTTTTTATGTGAA [XGTACX_site5494]”, the “gcPBM binding intensity (ln)” value is reported as 6.48.
In the case of “CGTATGTGCGGACATGCATGCAATATACAAGAAAAA [TGCATGCA_site145]”, the “gcPBM binding intensity (ln)” value is reported as 7.01.
In the case of “CATGTGCATATTAAATGTACATATATACATATATAC [XGTACX_site857]”, the “gcPBM binding intensity (ln)” value is reported as 10.2.
For “TATGTGTATTTATTTGCATGTTGGTTGTATTTTTTC [TGCATGCA_site479]”, the “gcPBM binding intensity (ln)” value was 6.94.
“ATTTTTTTTTTTATGTGTACATATATTTTTTTAATT [XGTACX_site7921]” was tested, and the “gcPBM binding intensity (ln)” value was 7.04.
“TATAAAATAATTAAATGTACATAATATATAAAATAT [XGTACX_site6777]” was tested, and the “gcPBM binding intensity (ln)” value was 6.69.
In the case of “AGTATATACACGTGCGTGCACAGATATTCTTTTTTT [GTGCAC_site9398]”, the “gcPBM binding intensity (ln)” value is reported as 9.58.
In the case of ATTATTAATAATTGTGTGCACAAATATTTATATGCT, the “gcPBM binding intensity (ln)” value is reported as 10.6.
With “TGAAATAAATAATGCACACTCTACAGATATACGTAT [CACACA_site5270]” the “gcPBM binding intensity (ln)” value was 10.1.
In the case of “CAAAAAAATGTGAAGGCATGCAAATATGTAAAATAA [TGCATGCA_site921]”, the “gcPBM binding intensity (ln)” value is reported as 7.26.
In the case of “TGTAGAAATGGGTGCACACACATATAAAATCTATAT [CACACA_site7224]”, the “gcPBM binding intensity (ln)” value is reported as 10.4.
“TTCTTTTTATTTATATTTTCCCCTCTCTATAGCTAT [XGTACX_negctrl_site102]” was tested, and the “gcPBM binding intensity (ln)” value was 7.06.
“TTTCTATATGGATTTGCACACATAAAAATGCTTATA [CACACA_site8751]” was tested, and the “gcPBM binding intensity (ln)” value was 10.2.
In the case of “TTTTCTCTAAAAAGGTGTACAACTAATAATGCACTG [XGTACX_site6074]”, the “gcPBM binding intensity (ln)” value is reported as 10.6.
